# Results from PMC7862700, “An all-to-all approach to the identification of sequence-specific readers for epigenetic DNA modifications on cytosine”.
# How the values were obtained:
# Assay in all cases: DAPPL (digital affinity profiling via proximity ligation, sequencing); 10 mM Tris-HCl pH 7.5, 50 mM NaCl, 1 mM DTT, 4% glycerol, room temperature, 30 min; GST-TFs on glutathione beads, 16-mer random dsDNA library, 0.1% formaldehyde crosslink after washing; high values mean tight binding
# FEV = molecular target: T1, FEV (Homo sapiens, UniProt Q99581 1-238); settings: protein: recombinant; tags: N-terminal GST; dsDNA, one strand shown
# T1 sequence: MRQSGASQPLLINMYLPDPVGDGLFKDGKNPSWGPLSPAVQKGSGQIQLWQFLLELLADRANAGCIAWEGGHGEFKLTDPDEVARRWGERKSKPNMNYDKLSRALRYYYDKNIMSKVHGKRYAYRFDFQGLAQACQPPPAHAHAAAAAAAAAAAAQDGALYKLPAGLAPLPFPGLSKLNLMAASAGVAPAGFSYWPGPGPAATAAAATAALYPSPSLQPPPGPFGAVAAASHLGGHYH
# Procedure, shortened: (§1)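 Sequencing on an Illumina NextSeq500 followed washing, crosslinking with 0.1% formaldehyde, proximity ligation (BsaI/T4 ligase, 1 h, 37 °C) and PCR amplification of pools that had been incubated for 30 min at room temperature with 200 nmole of a random double-stranded 16-mer DNA library in Tris/NaCl/DTT/glycerol buffer. Each pool held DNA-barcoded human transcription factors, expressed in yeast as GST fusions and captured on glutathione beads, plus a tag-only sample. Binding signal is a hexamer's read frequency for a factor divided by its frequency in the tag-only sample.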
# ETV5 = ETV5 (Homo sapiens, UniProt P41161 1-510); settings: protein: recombinant; tags: N-terminal GST; dsDNA, one strand shown
# Procedure, shortened: as §1
# HSF1 = HSF1 (Homo sapiens, UniProt Q00613 1-529); settings: protein: recombinant; tags: N-terminal GST; chain copies: 3; dsDNA, one strand shown
# Procedure, shortened: as §1
# SPIC = molecular target: T2, SPIC (Homo sapiens, UniProt Q8N5J4 1-248); settings: protein: recombinant; tags: N-terminal GST; dsDNA, one strand shown
# T2 sequence: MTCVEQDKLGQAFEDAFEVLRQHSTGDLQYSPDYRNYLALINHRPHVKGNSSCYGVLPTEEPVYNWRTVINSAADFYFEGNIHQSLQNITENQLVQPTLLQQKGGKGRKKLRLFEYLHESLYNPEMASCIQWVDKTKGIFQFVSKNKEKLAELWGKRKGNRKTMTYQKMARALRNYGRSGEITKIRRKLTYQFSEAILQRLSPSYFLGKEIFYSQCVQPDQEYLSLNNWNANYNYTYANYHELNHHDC
# Procedure, shortened: as §1
# ELF4 = ELF4 (Homo sapiens, UniProt Q99607 1-663); settings: protein: recombinant; tags: N-terminal GST; dsDNA, one strand shown
# Procedure, shortened: as §1
# ELK4 = molecular target: T3, ELK4 (Homo sapiens, UniProt P28324-2 1-405); settings: protein: recombinant; tags: N-terminal GST; dsDNA, one strand shown
# T3 sequence: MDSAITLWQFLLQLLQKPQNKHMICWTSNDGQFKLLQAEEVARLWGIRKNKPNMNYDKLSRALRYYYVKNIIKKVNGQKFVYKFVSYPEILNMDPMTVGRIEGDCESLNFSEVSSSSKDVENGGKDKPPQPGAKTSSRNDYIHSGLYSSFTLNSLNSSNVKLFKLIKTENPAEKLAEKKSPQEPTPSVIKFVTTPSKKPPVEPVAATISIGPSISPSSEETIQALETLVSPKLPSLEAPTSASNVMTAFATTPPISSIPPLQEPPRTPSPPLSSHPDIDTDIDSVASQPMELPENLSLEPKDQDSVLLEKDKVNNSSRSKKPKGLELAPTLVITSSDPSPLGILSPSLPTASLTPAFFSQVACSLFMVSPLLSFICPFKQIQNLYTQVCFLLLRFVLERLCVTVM
# Procedure, shortened: as §1
# ETV2 = molecular target: T4, ETV2 (Homo sapiens, UniProt O00321 1-342); settings: protein: recombinant; tags: N-terminal GST; dsDNA, one strand shown
# T4 sequence: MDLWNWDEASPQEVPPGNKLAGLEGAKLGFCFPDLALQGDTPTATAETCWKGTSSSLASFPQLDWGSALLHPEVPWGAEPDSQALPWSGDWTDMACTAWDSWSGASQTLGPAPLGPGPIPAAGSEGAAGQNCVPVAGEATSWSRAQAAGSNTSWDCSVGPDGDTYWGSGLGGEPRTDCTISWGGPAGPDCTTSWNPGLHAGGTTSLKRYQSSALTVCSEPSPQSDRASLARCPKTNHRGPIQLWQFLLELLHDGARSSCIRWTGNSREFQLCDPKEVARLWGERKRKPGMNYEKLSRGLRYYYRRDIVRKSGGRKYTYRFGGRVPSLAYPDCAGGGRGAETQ
# Procedure, shortened: as §1
# ELF3 = molecular target: T5, ELF3 (Homo sapiens, UniProt P78545 1-371); settings: protein: recombinant; tags: N-terminal GST; dsDNA, one strand shown
# T5 sequence: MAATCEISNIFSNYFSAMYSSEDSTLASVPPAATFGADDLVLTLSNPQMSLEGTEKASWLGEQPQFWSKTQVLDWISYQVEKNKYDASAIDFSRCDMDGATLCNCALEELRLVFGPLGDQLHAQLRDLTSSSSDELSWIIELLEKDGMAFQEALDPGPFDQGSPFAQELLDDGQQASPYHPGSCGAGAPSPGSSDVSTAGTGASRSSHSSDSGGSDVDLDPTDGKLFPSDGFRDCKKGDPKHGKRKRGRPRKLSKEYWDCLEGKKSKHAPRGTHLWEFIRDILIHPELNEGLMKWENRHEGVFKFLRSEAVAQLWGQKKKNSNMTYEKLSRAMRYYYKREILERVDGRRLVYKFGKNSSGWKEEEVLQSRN
# Procedure, shortened: as §1
# CRX = CRX (Homo sapiens, UniProt O43186 1-299); settings: protein: recombinant; tags: N-terminal GST; dsDNA, one strand shown
# Procedure, shortened: as §1
# ETV1 = ETV1 (Homo sapiens, UniProt P50549 1-477); settings: protein: recombinant; tags: N-terminal GST; dsDNA, one strand shown
# Procedure, shortened: as §1
# ERF = molecular target: T6, ERF (Homo sapiens, UniProt P50548 1-548); settings: protein: recombinant; tags: N-terminal GST; dsDNA, one strand shown
# T6 sequence: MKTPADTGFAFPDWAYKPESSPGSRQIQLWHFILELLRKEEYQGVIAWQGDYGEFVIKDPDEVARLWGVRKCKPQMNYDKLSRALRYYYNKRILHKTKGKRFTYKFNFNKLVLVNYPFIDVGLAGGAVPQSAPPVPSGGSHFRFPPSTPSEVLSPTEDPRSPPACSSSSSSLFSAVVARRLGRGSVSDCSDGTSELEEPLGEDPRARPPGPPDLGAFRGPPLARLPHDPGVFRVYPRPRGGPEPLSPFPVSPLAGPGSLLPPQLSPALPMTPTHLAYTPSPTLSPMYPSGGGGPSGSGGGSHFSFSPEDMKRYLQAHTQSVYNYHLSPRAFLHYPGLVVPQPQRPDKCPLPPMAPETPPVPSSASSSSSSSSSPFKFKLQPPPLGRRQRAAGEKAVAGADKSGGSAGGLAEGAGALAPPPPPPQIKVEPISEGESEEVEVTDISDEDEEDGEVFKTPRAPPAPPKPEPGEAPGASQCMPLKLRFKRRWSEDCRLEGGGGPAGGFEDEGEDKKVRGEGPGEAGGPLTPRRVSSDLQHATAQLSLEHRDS
# Procedure, shortened: as §1
# ETV3L = molecular target: T7, ETV3L (Homo sapiens, UniProt Q6ZN32 1-361); settings: protein: recombinant; tags: N-terminal GST; dsDNA, one strand shown
# T7 sequence: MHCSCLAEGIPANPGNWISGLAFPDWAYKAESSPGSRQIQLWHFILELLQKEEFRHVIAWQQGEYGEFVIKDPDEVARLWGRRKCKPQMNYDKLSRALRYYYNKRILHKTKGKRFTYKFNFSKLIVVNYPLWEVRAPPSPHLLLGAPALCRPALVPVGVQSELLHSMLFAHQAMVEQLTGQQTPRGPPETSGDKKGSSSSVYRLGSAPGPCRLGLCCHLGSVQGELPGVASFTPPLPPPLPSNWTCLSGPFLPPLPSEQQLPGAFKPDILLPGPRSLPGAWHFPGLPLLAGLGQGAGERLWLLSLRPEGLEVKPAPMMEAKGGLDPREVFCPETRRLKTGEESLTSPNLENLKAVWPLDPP
# Procedure, shortened: as §1
# ETS2 = molecular target: T8, ETS2 (Homo sapiens, UniProt P15036 1-469); settings: protein: recombinant; tags: N-terminal GST; dsDNA, one strand shown
# T8 sequence: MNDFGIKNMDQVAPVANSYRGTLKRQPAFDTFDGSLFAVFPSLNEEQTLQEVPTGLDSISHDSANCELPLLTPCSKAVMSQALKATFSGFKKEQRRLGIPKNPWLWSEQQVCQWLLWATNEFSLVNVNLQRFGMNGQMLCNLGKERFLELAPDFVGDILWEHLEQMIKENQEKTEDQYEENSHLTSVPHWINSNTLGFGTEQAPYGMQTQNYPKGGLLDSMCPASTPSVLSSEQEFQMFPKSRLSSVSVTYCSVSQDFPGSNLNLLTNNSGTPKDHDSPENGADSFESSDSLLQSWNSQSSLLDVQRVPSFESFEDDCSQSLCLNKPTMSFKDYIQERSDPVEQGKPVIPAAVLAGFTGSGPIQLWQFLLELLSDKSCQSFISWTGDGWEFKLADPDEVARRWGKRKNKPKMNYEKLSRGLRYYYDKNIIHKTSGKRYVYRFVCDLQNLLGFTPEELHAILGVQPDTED
# Procedure, shortened: as §1
# SPDEF = molecular target: T9, SPDEF (Homo sapiens, UniProt O95238 1-335); settings: protein: recombinant; tags: N-terminal GST; dsDNA, one strand shown
# T9 sequence: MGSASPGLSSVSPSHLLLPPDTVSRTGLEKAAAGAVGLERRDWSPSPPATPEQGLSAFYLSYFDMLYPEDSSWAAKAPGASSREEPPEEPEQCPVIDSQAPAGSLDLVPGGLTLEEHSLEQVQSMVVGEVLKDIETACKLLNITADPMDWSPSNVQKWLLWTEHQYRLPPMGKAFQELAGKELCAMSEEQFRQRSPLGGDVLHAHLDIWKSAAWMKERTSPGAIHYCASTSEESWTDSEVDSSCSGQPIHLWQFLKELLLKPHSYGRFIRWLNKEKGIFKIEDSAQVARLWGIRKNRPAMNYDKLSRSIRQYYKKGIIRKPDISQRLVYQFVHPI
# Procedure, shortened: as §1
# ETV7 = molecular target: T10, ETV7 (Homo sapiens, UniProt Q9Y603 1-341); settings: protein: recombinant; tags: N-terminal GST; dsDNA, one strand shown
# T10 sequence: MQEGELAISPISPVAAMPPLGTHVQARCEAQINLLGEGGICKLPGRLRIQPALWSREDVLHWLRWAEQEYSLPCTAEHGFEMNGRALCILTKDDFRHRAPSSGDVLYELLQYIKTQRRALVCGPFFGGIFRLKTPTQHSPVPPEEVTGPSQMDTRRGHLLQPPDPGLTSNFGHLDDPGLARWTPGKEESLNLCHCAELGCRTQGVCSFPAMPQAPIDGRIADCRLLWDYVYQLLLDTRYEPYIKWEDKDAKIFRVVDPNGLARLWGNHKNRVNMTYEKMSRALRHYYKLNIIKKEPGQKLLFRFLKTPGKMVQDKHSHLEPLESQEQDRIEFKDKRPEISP
# Procedure, shortened: as §1
# ELF5 = molecular target: T11, ELF5 (Homo sapiens, UniProt Q9UKW6-2 1-255); settings: protein: recombinant; tags: N-terminal GST; dsDNA, one strand shown
# T11 sequence: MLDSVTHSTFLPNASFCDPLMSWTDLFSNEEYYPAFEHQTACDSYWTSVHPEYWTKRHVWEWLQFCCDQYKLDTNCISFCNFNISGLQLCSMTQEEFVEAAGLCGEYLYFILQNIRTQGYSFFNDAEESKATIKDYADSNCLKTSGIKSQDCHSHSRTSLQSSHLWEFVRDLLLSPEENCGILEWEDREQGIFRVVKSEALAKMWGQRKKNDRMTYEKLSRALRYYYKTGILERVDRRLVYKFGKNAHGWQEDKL
# Procedure, shortened: as §1
# ETV3 = molecular target: T12, ETV3 (Homo sapiens, UniProt P41162-2 1-143); settings: protein: recombinant; tags: N-terminal GST; dsDNA, one strand shown
# T12 sequence: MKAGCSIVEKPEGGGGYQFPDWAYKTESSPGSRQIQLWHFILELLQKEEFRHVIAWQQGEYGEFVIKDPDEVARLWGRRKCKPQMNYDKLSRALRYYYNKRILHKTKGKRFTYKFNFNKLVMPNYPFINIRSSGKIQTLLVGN
# Procedure, shortened: as §1
# ETV6 = ETV6 (Homo sapiens, UniProt P41212 1-452); settings: protein: recombinant; tags: N-terminal GST; dsDNA, one strand shown
# Procedure, shortened: as §1
# ETV5, sequence (P41161 whole entry): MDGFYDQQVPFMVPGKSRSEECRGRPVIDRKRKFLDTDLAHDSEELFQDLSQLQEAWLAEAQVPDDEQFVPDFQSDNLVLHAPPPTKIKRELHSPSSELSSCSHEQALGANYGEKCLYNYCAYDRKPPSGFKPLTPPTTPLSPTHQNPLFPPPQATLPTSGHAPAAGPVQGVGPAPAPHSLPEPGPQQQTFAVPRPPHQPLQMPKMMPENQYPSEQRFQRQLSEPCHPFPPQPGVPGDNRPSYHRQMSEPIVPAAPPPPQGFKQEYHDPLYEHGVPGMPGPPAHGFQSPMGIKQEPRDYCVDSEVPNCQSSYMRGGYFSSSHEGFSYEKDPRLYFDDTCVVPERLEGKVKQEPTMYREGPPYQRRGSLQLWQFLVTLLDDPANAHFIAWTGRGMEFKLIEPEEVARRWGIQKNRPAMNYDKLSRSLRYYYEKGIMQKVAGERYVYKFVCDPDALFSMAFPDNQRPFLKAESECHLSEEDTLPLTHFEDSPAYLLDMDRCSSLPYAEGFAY
# HSF1, sequence (Q00613 whole entry): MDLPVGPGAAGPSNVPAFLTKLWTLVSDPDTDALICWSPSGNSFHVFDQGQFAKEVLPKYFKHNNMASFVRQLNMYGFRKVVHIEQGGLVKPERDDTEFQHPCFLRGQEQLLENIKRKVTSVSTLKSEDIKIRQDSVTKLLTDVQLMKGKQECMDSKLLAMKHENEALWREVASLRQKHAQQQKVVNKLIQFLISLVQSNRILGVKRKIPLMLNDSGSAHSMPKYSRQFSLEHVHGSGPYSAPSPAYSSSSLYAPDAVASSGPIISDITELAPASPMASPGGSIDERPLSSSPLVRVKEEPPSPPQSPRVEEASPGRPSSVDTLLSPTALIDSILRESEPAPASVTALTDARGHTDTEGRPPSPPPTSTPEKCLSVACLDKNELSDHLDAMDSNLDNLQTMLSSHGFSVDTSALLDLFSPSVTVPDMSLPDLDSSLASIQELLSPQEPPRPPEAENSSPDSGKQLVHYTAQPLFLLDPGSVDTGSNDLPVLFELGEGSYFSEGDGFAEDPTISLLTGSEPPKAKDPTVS
# CRX, sequence (O43186 whole entry): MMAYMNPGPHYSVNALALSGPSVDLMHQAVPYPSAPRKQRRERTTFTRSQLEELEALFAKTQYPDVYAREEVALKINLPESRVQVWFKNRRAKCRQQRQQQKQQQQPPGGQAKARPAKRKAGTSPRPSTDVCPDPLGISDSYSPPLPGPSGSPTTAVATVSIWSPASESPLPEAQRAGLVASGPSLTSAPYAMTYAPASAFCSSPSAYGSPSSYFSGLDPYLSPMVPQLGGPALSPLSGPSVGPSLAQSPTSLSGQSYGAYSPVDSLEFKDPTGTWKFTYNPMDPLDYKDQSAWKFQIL
# ELF4, sequence (Q99607 whole entry): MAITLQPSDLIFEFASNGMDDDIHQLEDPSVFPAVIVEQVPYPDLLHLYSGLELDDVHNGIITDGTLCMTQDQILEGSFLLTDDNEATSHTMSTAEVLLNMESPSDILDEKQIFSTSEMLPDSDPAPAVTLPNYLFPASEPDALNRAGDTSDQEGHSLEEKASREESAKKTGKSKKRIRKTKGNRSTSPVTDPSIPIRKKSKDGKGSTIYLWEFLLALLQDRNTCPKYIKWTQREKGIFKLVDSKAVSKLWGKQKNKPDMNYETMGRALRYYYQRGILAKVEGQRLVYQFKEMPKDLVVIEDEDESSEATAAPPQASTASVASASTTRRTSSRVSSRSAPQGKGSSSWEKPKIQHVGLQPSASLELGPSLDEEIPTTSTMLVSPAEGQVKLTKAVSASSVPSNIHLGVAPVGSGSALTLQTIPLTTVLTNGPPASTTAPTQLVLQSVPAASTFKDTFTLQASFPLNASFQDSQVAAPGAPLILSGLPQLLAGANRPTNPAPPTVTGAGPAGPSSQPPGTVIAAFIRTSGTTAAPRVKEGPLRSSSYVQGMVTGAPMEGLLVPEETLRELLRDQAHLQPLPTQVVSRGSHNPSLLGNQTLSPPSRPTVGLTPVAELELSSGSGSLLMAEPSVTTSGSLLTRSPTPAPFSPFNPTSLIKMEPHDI
# ETV6, sequence (P41212 whole entry): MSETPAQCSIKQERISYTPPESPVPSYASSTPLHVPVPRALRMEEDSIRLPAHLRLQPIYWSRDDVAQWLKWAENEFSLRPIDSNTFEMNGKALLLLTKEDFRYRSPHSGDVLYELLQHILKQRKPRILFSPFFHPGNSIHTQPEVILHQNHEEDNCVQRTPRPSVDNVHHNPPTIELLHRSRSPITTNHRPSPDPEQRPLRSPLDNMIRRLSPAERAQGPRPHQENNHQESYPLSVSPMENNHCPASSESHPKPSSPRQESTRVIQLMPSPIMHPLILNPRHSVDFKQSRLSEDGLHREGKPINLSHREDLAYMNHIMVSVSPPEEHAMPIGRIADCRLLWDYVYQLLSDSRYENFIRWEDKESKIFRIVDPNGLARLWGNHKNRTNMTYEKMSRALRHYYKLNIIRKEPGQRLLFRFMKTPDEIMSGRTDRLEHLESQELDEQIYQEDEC
# ETV1, sequence (P50549 whole entry): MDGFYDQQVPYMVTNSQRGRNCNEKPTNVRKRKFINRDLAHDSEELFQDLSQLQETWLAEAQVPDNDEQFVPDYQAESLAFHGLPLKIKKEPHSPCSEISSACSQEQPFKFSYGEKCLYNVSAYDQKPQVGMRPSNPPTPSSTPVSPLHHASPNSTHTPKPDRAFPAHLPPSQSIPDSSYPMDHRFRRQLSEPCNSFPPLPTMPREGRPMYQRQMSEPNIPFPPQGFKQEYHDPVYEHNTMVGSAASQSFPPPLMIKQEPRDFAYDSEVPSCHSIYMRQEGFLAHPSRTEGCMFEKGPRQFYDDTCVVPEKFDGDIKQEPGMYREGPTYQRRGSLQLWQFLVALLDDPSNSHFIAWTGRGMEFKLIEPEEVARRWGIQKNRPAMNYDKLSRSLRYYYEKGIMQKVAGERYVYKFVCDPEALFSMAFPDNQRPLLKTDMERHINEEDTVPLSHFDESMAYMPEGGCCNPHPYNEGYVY
sequence,measurement,setting,value
TGGCAA,binding signal,FEV,"1.17 fold enrichment (6-mer frequency, TF over GST control)"
same,binding signal,ETV5,"1.18 fold enrichment (6-mer frequency, TF over GST control)"
same,binding signal,HSF1,"1.18 fold enrichment (6-mer frequency, TF over GST control)"
same,binding signal,SPIC,"1.13 fold enrichment (6-mer frequency, TF over GST control)"
same,binding signal,ELF4,"1.21 fold enrichment (6-mer frequency, TF over GST control)"
same,binding signal,ELK4,"1.19 fold enrichment (6-mer frequency, TF over GST control)"
same,binding signal,ETV2,"1.11 fold enrichment (6-mer frequency, TF over GST control)"
same,binding signal,ELF3,"1.03 fold enrichment (6-mer frequency, TF over GST control)"
same,binding signal,CRX,"1.07 fold enrichment (6-mer frequency, TF over GST control)"
same,binding signal,ETV1,"1.16 fold enrichment (6-mer frequency, TF over GST control)"
same,binding signal,ERF,"1.21 fold enrichment (6-mer frequency, TF over GST control)"
same,binding signal,ETV3L,"1.23 fold enrichment (6-mer frequency, TF over GST control)"
same,binding signal,ETS2,"1.14 fold enrichment (6-mer frequency, TF over GST control)"
same,binding signal,SPDEF,"1 fold enrichment (6-mer frequency, TF over GST control)"
same,binding signal,ETV7,"1.16 fold enrichment (6-mer frequency, TF over GST control)"
same,binding signal,ELF5,"1.16 fold enrichment (6-mer frequency, TF over GST control)"
same,binding signal,ETV3,"1.12 fold enrichment (6-mer frequency, TF over GST control)"
same,binding signal,ETV6,"1.28 fold enrichment (6-mer frequency, TF over GST control)"
